Bioassay records: PubChem BioAssay, National Center for Advancing Translational Sciences (NCATS)
DRD3 antagonist: antagonists of human D3 dopamine receptor. P35462. D3R cells, DiscoveRx beta-arrestin luminescence, antagonist mode; active compounds read low. max response, negative = inhibition, %. actives 2.5% (n = 360,000). AID 652054; in the data active means max response below about -50%; inconclusive means no clear call, values can overlap the other calls; further: on the % scale 0 is the no-effect control and ±100 the full control effect
Target sequence (P35462 whole entry, looked up): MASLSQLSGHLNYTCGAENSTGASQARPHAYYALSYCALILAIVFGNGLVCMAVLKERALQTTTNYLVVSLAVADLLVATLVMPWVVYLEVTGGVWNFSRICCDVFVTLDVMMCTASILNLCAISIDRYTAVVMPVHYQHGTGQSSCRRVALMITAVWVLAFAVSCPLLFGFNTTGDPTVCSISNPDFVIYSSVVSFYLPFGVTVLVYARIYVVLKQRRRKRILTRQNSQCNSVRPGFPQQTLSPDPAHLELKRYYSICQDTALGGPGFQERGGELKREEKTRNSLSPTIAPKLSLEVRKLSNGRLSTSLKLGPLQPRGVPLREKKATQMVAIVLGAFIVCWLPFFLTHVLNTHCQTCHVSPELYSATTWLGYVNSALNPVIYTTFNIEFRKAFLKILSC
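Cells expressing the human receptor were seeded at 1500 cells/well, incubated overnight at 37 degrees C in 5% CO2, then exposed to library compounds with dopamine controls for 90 minutes at 37 degrees C before luminescent detection.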
DRD3 agonist: agonists of human D3 dopamine receptor; max activation, %; P35462; D3R DiscoveRx beta-arrestin cells, luminescence, 90 min; actives 0.58% (n = 410,000); in the data active means max activation above about 30%; further: 0% is about no effect
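Cells at 1500/well, incubated overnight, then treated with pinned compounds (dopamine as control) for 90 min at 37 degrees C. DiscoveRx reagent added for 30 - 60 minutes at room temperature; luminescence read.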
a7 integrin act: activators of alpha7 integrin expression for muscular dystrophy; alpha7betagal myoblasts, beta-gal FDG fluorescence, 48 h; Potency, µM (doses to about 38.3 µM), inactives show at the top dose activation, usual class: activators; actives 0.064% (n = 350,000); AID 624291; active means well fitted activation curve with a large enough effect; inconclusive means small, poorly fitted or top-dose-only effect; inactive means no such curve, though single readings can be large or run the other way;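 further: potency means the concentration at half of the fitted maximal effect; 100% = response of the positive control SU9516; nearly all actives have a fitted effect of over 60% in size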
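Alpha7betagal+/- myoblasts (passage 13) were plated 16-24 hr, then exposed to compounds (1:260 dilution of DMSO stock) for 48 hours at 37C. After MPER lysis, β-galactosidase reporter activity was read as FDG fluorescence (ex 480/em 540) after 30 minutes.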
An asterisk follows results filed as active; u = inconclusive; x = no result given; [ ] = another dose, or the depositor's remark. The list is not random: actives were taken first. Their share in the collection is about 2.9%.

SMILES	DRD3 antagonist	DRD3 agonist	a7 integrin act
CCOc1ccc(CCNC(=O)COC(=O)c2ccco2)cc1OCC	17	-2	0%
COc1ccc(C=C(C#N)C(=O)c2ccccc2)cc1	-6	-5	x
O=C(O)c1cccc(N/N=C/C2=C(Cl)c3cc(Cl)ccc3SC2)c1	-6	2	7%
Cc1cccc(NC(=S)NCc2cccn2C)c1	-13	4	-17%
Cc1cccn2c(=O)c3cc(C(=O)NCCN4CCOCC4)c(=N)n(CCCN4CCOCC4)c3nc12	-23	-6	-8%
CN(C)CCCNC(=O)N1c2ccccc2C=Cc2ccccc21	-52*	-9	-27%
CCC1(CC)C(=O)N(c2ccccc2)C(=N)N(c2ccccc2)C1=O	-18	-2	16%
Cc1ccc(C(OCCN(C)C)c2cccc(C(F)(F)F)c2)cc1 (stereo not given)	-76*	-11	-39%
O=C1C2CCCN2C(=O)N1CCCN1CCN(c2ccc([N+](=O)[O-])cc2)CC1 (stereo not given)	-23	-1	-25%
CCCC(=O)Nc1ccccc1NC(=O)c1ccc(OC)cc1	10	0	-4%
COc1ccc(-c2cc(C(F)F)n3ncc(C(=O)n4ccnc4C)c3n2)cc1	-16	-4	u
O=C(Cn1c(=O)n(-c2ccccc2)c(=O)c2oc3ccccc3c21)Nc1ccccc1	7	9	-6%
Cc1ccc(NC(=O)/C(C#N)=C/c2ccc(C)s2)c(C)c1	13	8	25%
COc1cc(NC(=O)C2C3C=CC(C3)C2C(=O)O)ccc1NC(=O)c1ccccc1 (stereo not given)	-21	-6	8.9µM*
CN(C)c1ccc(Cc2cc3c(O)ccc(O)c3cc(Cc3ccc(N(C)C)cc3)c2=O)cc1	-51*	-2	-53%
CCCCc1c(-c2ccccc2OC)ncn1Cc1ccc(Cl)cc1	8	4	x
COc1ccc([C@H]2CC(=O)C=C(c3ccc4ccccc4c3)C2)cc1OC	38	42*	20%
CC(=O)/C(N=Nc1cc2c(cc1[N+](=O)[O-])OCCO2)=C(\C)O	7	-8	3%
CCOC(=O)Cc1nnc(NC(=O)CSc2ccc(Cl)cc2)s1	-53*	-1	15%
COc1ccccc1OCCCCNCCO	-13	-7	-2%
O=C(O)C1CC=CCC1C(=O)NC1CCCCC1 (stereo not given)	6	24	1%
CCN(CC)CCn1c(NCc2cc(OC)ccc2OC)nc2ccccc21	-88*	-2	-41%
CCNC(=S)N/N=C(\C)c1cccc([N+](=O)[O-])c1	-28	-7	29%
CCOC(=O)C1CCCN(CCC(=O)Nc2ccc(Br)c(C)c2)C1 (stereo not given)	-54*	-9	-21%
Cc1ccc(CC(=O)NCCN2CCOCC2)cc1	-8	58*	27%
SMILES	DRD3 antagonist	DRD3 agonist	a7 integrin act
CN(CC(=O)Nc1cccc(F)c1)C(=O)c1ccc(-c2ccc(Cl)cc2)o1	-11	-8	11µM*
COc1ccccc1/C=C/C=N/n1c(-c2ccc(F)cc2)n[nH]c1=S	-12	-15	-14%
Cc1ccccc1OCCN1CCCC1	u	-13	12%
CCCc1cc(=O)[nH]c(SCC(=O)c2cc(C)n(-c3cc(C)on3)c2C)n1	17	30	-7%
O=c1cc(CN2CCN(c3ccccc3F)CC2)c2cc3c(cc2o1)CCCC3	-62*	-29	27%
CC(OCC(O)CNCC1COc2ccccc2O1)c1ccc(Cl)cc1 (stereo not given)	-68*	-3	-39%
CCN(CCCNC(=O)CN1N=C(c2ccccc2)CCC1=O)c1cccc(C)c1	x	41*	x
OCCCN1CCN(CCCOc2ccccc2-c2ccccc2)CC1	u	-19	4%
COc1ccc(CN2CCCC(C(=O)N3CCCC3)C2)c(OC)c1OC (stereo not given)	-21	-19	x
CCN(CC)S(=O)(=O)c1ccc(C(=O)Nc2nnc(COC)o2)cc1	-8	8	u
Cn1c(N/N=C2\CCCc3ccccc32)nc2c1c(=O)n(Cc1ccc(F)cc1)c(=O)n2C	-2	-2	-10%
COc1ccc(NC(=O)CNC(=O)c2ccco2)cc1S(=O)(=O)Nc1cc(C)ccc1Br	-14	1	-11%
O=C(CNC(=O)c1ccccc1F)NNC(=O)c1ccccc1O	-59*	-15	15%
O=C(NC(Cc1c[nH]c2ccccc12)C(=O)O)c1ccco1 (stereo not given)	16	2	-6%
Cc1ccc(OCCCCN2CCCCC2)c(C)c1	6	-6	22%
Cc1cc2c(cc3c(=O)n(CC(=O)NCc4ccccc4Br)ncn32)s1	x	17	x
COc1ccc(OC)c(C2CC(c3ccc(NS(C)(=O)=O)cc3)=NN2C(=O)c2ccccc2)c1 (stereo not given)	0	-5	u
Cc1cc(C)cc(NC(=O)/C=C/c2ccc([N+](=O)[O-])s2)c1	-1	-2	-46%
COc1ccc(C)cc1NC(=O)c1cc(S(=O)(=O)NCCC2=CCCCC2)ccc1F	x	5	x
COCCNS(=O)(=O)c1ccc2c(c1)C(=O)c1cc(S(=O)(=O)NCCOC)ccc1-2	12	-1	1%
O=[N+]([O-])c1ccc(S(=O)(=O)NCC(c2cccnc2)N2CCc3ccccc3C2)cc1 (stereo not given)	3	-4	-12%
CC(=O)Nc1cc(C(=O)NCc2ccc(C)cc2)ccc1Sc1ccc(C)cc1	x	-7	x
C[C@@H](C[C@@H](O)[C@H](O)C(C)(C)O)[C@@H]1CC[C@]2(C)C3=CC[C@H]4C(C)(C)C(=O)CC[C@]4(C)[C@H]3CC[C@@]12C	120	45*	0%
CCc1ccc(N(C)S(=O)(=O)c2ccc3[nH]cc(C(=O)NCC4CCCO4)c(=O)c3c2)cc1 (stereo not given)	x	4	x
Cc1nnc(NC(=O)c2ccc(S(=O)(=O)N3CCCCC3)cc2)s1	-14	0	43%
SMILES	DRD3 antagonist	DRD3 agonist	a7 integrin act
CCCSc1cc(NCCOC(C)=O)c([N+](=O)[O-])c2nonc12	4	3	-34%
N#CC(C#N)=c1ccc2c(c1)NC1(CCCCC1)N=2	-78*	-22	-39%
CC(=O)N1CCN(CC(=O)Nc2ccc(C)c(S(=O)(=O)N(C)C)c2)CC1	-19	-5	-22%
COc1ccc(-n2ncc(C(C)NS(=O)(=O)c3ccc(C)s3)c2C)cc1 (stereo not given)	-12	1	24%
COc1cc(C(=O)/C=C/c2cccnc2)c([N+](=O)[O-])cc1OC	-73*	0	-33%
CCCN(Cc1nc2cc(Cl)ccc2c(=O)[nH]1)C(=O)c1ccc(S(=O)(=O)N2CCCC2)cc1	0	2	-45%
O=C(NC1CCCC1)C(c1ccc(F)cc1)N1CCC(O)(c2ccc(Cl)cc2)CC1 (stereo not given)	-93*	-15	x
COc1cccc(NC(=O)C(OC(=O)/C=C/c2ccc3c(c2)OCO3)c2ccccc2)c1 (stereo not given)	-55*	-4	2%
CC1CC(=O)C2=C(C1)Nc1nc3ccccc3n1C2c1cccnc1 (stereo not given)	-11	-6	-50%
c1ccc2c(OCCCCN3CCOCC3)cccc2c1	-60*	-12	-11%
COc1ccc(CNC(=O)c2nccnc2CO)cc1	73	2	11%
CC(C)(C)NCCOc1ccc(Br)cc1	-52*	-10	27%
CCOC(=O)c1c(N)c2cc([N+](=O)[O-])ccc2n1C	-26	-2	-25%
CCOC(=O)NC1(NC2CCCCC2)Oc2ccccc2O1	17	0	-31%
CC(OCC(O)CN(C)CCOc1ccccc1)c1ccc(Cl)cc1 (stereo not given)	-69*	-5	-29%
